# In the library only some 27% were active in any assay of this set; here they are far more common.
# CYP2C19 inhib: blocks human cytochrome P450 2C19; inhibition, % at 5 µM; CYP2C19 Supersomes, luciferin-H EGE luminescence, 30 min; hit rate 21% among 96,000; P33261;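 active = CYP2C19 inhibition above a set limit at 5 µM in the primary screen, cut at about 50% in these data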;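 also: plate controls were negative control wells for no effect and 2.5 mM tranylcypromine positive control for full effect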
# CYP2C19 activ: cytochrome P450 2C19 (human) activation | recombinant CYP2C19, luciferin-H EGE luminescence; hits give high values; 0 = fully inhibited enzyme, 1 = untreated enzyme | activation factor at 5 µM | 96,000 tested, under 10 active;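 active = activation factor of at least 2 at 5 µM in the primary screen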;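 also: 0 = wells with 2.5 mM tranylcypromine and 1 = vehicle-only wells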
# CYP2C9 act: increases human cytochrome P450 2C9 activity; P11712; recombinant CYP2C9, luciferin-H conversion, luminescence; hits give high values; factor 1 = untreated enzyme, 0 = blocked; activation factor at 5 µM; hit rate 1.4% among 96,000; AID 1024;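 active = activation factor of 2 or more for CYP2C9 at a 5 µM dose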;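 also: 0 = sulfaphenazole-blocked wells and 1 = vehicle-only wells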
# Cav32 inh: inhibitors of human Cav3.2 T-type calcium channel | AID 449739 | Cav3.2-expressing cells, Fluo-4 calcium fluorescence FDSS; hits give low values | B-score at 10 µM | O95180 | hit rate 4% among 100,000;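 active = single-dose well whose peak fluorescence ratio is a statistical outlier from its plate by either plate-standardised score or position-corrected B-score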
# CYP2C9 inhib: inhibitors of human CYP2C9; P11712; CYP2C9 Supersomes, luciferin-H conversion, luminescence; inhibition, % at 5 µM; hit rate 20% among 96,000; AID 777;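 active = blocking of liver enzyme CYP2C9 beyond about 50% at 5 µM, limit read from the data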
# Pyk2 oligo antag: blocks oligomerization of human Pyk2 in cells | Q14289 | Q293 cells, Pyk2 FERM NanoBiT luminescence; hits give low values | z-score (the deposit names both 25 µM and 10 µM) | hit rate 0.83% among 99,000 | AID 1347419;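 active = Z-score of -3 or lower, scaled per plate to the spread of control and sample wells; inactive = z-score above -3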;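 also: negative z-score means lost luminescence so less FERM oligomerization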
# * hit, by the source's call; / = no result given.
SMILES,CYP2C19 inhib,CYP2C19 activ,CYP2C9 act,Cav32 inh,CYP2C9 inhib,Pyk2 oligo antag
Cc1ccccc1N1C(=O)c2ccccc2N2C(=O)c3ccccc3C12 (centres undefined),4,1,0.7,-4.3*,32,0.71
CNc1c([N+](=O)[O-])cnn1-c1ccc(C)cc1,16,0.8,0.8,-0.0005,20,0.14
CC(C)C(=O)Nc1ccc([N+](=O)[O-])c(C(F)(F)F)c1,/,/,/,0.00062,/,/
CC(C)(C)c1ccc(C(=O)NNC(=O)Cc2cccc3ccccc23)cc1,17,0.8,0.4,-4.2*,58*,-0.28
CCOc1ccc(N(C(C)C(=O)N/N=C(\C)c2cccc(NC(=O)c3ccccc3)c2)S(C)(=O)=O)cc1 (centres undefined),76*,0.2,0.3,-10*,69*,-0.33
CCCCC1C(C#N)=C(C)NC2=C1C(=O)CC(C)(C)C2 (centres undefined),90*,0.1,0.1,3.1,86*,-0.88
O=C(CSc1nnnn1-c1cccc2c1CCCC2)NC1CCCC1,10,0.9,3*,-0.78,-200,-0.46
CCCCCC(=O)Nc1ccccc1N1CCN(c2ccccc2)CC1,9,0.9,0.7,-2.9,34,-2.2
Cc1onc(-c2ccccc2)c1C(=O)NCc1ccco1,-2,1,1,-0.0076,2,-0.13
O=C(Nc1ccccc1)c1ccc(N2CCN(c3ccccc3)CC2)c(S(=O)(=O)N2CCOCC2)c1,58*,0.4,0.2,-6*,76*,0.21
Cn1c(N2CCC(C(N)=O)CC2)nc2c1c(=O)n(Cc1cccc(Br)c1)c(=O)n2C,15,0.9,0.9,2.2,10,1.1
COc1ccccc1OCc1ccc(C(=O)NCc2ccco2)o1,76*,0.2,0.8,0.2,24,-0.51
CCOc1cccc(-c2cc(-c3n[nH]c(=S)n3CC)c3ccccc3n2)c1,24,0.8,0.7,-3.9,32,-0.7
Cc1cc(C)cc(-n2nnnc2SCC(=O)Nc2cccc(NC(=O)c3ccco3)c2)c1,36,0.6,0.7,-0.26,34,-1.2
Cc1ccc(-c2cc(C(=O)Nc3cc(C)on3)c3ccccc3n2)c(C)c1,34,0.7,0.2,0.034,77*,/
CCCCCn1c(CNC(=O)c2cccs2)nc2ccccc21,/,/,/,-1.9,/,-0.97
CCCCSc1c(C)c2cc3c(cc2[nH]c1=O)OCO3,86*,0.1,0.9,1.1,12,2.5
Cn1c(-c2ccc(F)cc2)cnc1SCC(=O)N1CCCCC1,62*,0.4,1,0.2,-4,-0.07
Cc1ccccc1OCC(=O)Nc1ccccc1N1CCOCC1,/,/,/,-2.1,/,-1.8
CCC(C)NC(=O)COc1ccc(S(=O)(=O)N2CCOCC2)cc1 (centres undefined),-6,1.1,0.9,1.3,6,0.62
COc1cccc(NC2c3ccccc3C(=O)N2Cc2ccco2)c1 (centres undefined),41,0.6,0.4,-2.4,57*,/
Cc1ccc(OCCN2CCN(c3ncnc4sc(C)c(C)c34)CC2)cc1,86*,0.1,0.1,-3.6*,89*,-0.24
C=CCN1C(=Nc2cccnc2)SCC1(O)c1ccc(C)cc1 (centres undefined),95*,0,0.2,-0.022,78*,/
CC(C)CNC(=O)COC(=O)c1cc(S(=O)(=O)N2CCCCC2)ccc1N1CCOCC1,47,0.5,0.3,-0.12,69*,0.14
Cc1ccc(Nc2c3c(nc4ncnn24)CC(C)CC3)cc1 (centres undefined),22,0.8,0.8,-0.63,23,-1.2
SMILES,CYP2C19 inhib,CYP2C19 activ,CYP2C9 act,Cav32 inh,CYP2C9 inhib,Pyk2 oligo antag
O=C(N/C=N/OCc1cccc(C(F)(F)F)c1)N1OC[C@@H]2COc3ccc4ccccc4c3[C@@H]21,5,1,1.1,-1.6,-12,0.1
CCOc1ccccc1NC(=O)CCC(=O)Nc1ccccc1OCC,47,0.5,2.7*,0.41,-166,1.6
CCOC(=O)c1ccc(NC(=O)NC(C)C2CCCO2)cc1 (centres undefined),-7,1.1,0.9,0.46,10,-0.08
CC(C)C(=O)N1CCC(CN=CC2=C(O)CC(C)(C)CC2=O)CC1,/,/,/,0.34,/,0.24
O=C(O)CSc1nnc(-c2ccncc2)n1CCc1ccccc1,5,0.9,1,0.8,4,-0.91
O=C(CC1NCCNC1=O)Nc1ccc2c(c1)OCO2 (centres undefined),6,0.9,0.8,0.91,22,1.2
O=c1[nH]c(CN2CCN(Cc3ccc4c(c3)OCO4)CC2)nc2sc3c(c12)CCC3,10,0.9,1.2,/,-22,/
CCOC(=O)c1ccc(Nc2ncnc3nc[nH]c23)cc1,14,0.9,0.8,-0.18,20,0.19
CCCCn1c(CN(C)Cc2ccccc2)nc2c1c(=O)n(C)c(=O)n2C,55*,0.4,0,-2.6,98*,-0.38
C=CCn1c2ccccc2c2nnc(SCc3ccc4nonc4c3)nc21,84*,0.2,0.2,-3.4,84*,-1.4
CCOC(=O)c1ccc(S(=O)(=O)Nc2ccc3cn[nH]c3c2)cc1,16,0.8,0.1,-0.67,94*,-3*
O=C(CCn1cnc2ccccc2c1=O)Nc1ccc(S(=O)(=O)N2CCCC2)cc1,5,0.9,0.6,1.2,41,-0.31
Cc1ccc(N(C(C)C(=O)Nc2ccc(S(=O)(=O)N3CCOCC3)cc2)S(C)(=O)=O)cc1 (centres undefined),8,0.9,0.7,-1.1,27,-0.23
CCOCCCNC(=O)CC1Oc2ccc(C)cc2NC1=O (centres undefined),13,0.9,1.3,0.62,-28,/
Cc1ccc(N2CC(C(=O)Nc3cc(C)ccc3F)CC2=O)cc1 (centres undefined),75*,0.3,0.1,-0.95,90*,-0.52
Cc1onc(-c2c(F)cccc2Cl)c1C(=O)Nc1nnc(-c2ccccc2)s1,-18,1.2,1.1,-2.3,-15,-3.1*
O=C(O)C(c1ccccc1)c1ccccc1,/,/,/,0.76,/,/
CC(C)N(C(=O)CSc1nc2ccccc2n1Cc1ccccc1)C(C)C,/,/,/,-0.36,/,-0.07
Cc1ccc(C)c(/C(O)=C2\C(=O)C(=O)N(CCCn3ccnc3)C2c2ccncc2)c1 (centres undefined),22,0.8,0.5,0.03,53*,0.81
O=C(NCCC1=CCCCC1)c1cnsn1,65*,0.4,0.6,-1.6,38,-0.09
O=C(NCc1ccccc1)c1onc(CSc2ccc(F)c(F)c2)c1C(=O)NCc1ccccc1,/,/,/,0.2,/,/
Cc1ccc2[nH]c(=O)c(CN(CCCN3CCOCC3)Cc3nnnn3C3CCCC3)cc2c1,36,0.6,0.9,0.88,5,0.34
